# Screening results from PubChem BioAssay.
# TDP1 cell noCPT = qHTS for Inhibitors of human tyrosyl-DNA phosphodiesterase 1 (TDP1): qHTS in cells in absence of CPT; DT40 Tdp1-/- hTDP1 cells, no CPT, ATP luminescence, 48 h; Potency, µM (series often up to 46.2 µM), for the others: at the highest dose activity change, negative = growth inhibition, actives largely listed as inhibitors; 420,000 compounds, 15% hits; further: potency means the concentration at half of the fitted maximal effect; nearly all actives have a fitted effect of over 55% in size
#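 Chicken DT40 Tdp1-/- cells complemented with human TDP1, screened without camptothecin (DMSO vehicle only), 400 cells/well. Compounds pin-transferred, cells incubated at 37 °C for at least 48 hr. Growth read as ATP-dependent luminescence (CellTiter-Glo, 30 min at RT).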
# HT1080-NT tox = kills 2HG-producing HT-1080-NT fibrosarcoma cells; HT-1080-NT fibrosarcoma viability, CellTiter-Glo ATP luminescence, 48 h; Potency, µM (doses to about 46.1 µM), for the others: top-dose activity, negative = less viability, actives largely listed as cytotoxic; 360,000 compounds, 1.6% hits; AID 686970;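 further: NT is the 2HG producing partner of a matched IDH1 knockdown line; potency means the concentration at half of the fitted maximal effect; 0% = DMSO-treated cells and -100% = media-only wells without cells; nearly all actives have a fitted effect of over 55% in size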
#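 Luminescent CellTiter-Glo readout after 48 hours of compound exposure at 37 degrees C defined viability of HT-1080-NT cells. Activity was normalized to DMSO wells and cell-free media wells; concentration-response curves were fitted and assigned curve classes.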
# IL-1B inflam inh = blocks inflammasome-driven IL-1 beta release. THP-1 LPS/ATP IL-1B secretion, AlphaLISA, 16 h; active compounds read low. activity change, % at 57.5 µM. 360,000 compounds, 4.7% hits. AID 743279; in the data active means activity change below about -50%; inconclusive means mostly about -30% to -49%
#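 Secreted IL-1B measured by AlphaLISA bead assay after 16 h compound exposure of THP-1 cells; compounds (final up to 57.5 uM) added 1 h before LPS (250 ng/mL) and ATP (1.25 mM) stimulation; lower signal means less secretion.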
# HT1080 IDH1KD tx = toxicity to HT-1080 IDH1 knockdown cells (counter line). HT-1080 IDH1 knockdown viability, ATP luminescence, 48 h. Potency, µM (highest dose often 46.1 µM), inactives show at the top dose activity, negative = toxicity, actives largely listed as cytotoxic. 360,000 compounds, 2% hits;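 further: potency means the concentration at half of the fitted maximal effect; 0% = DMSO wells and -100% = cell-free medium wells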
#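 Luminescent ATP read-out (CellTiter-Glo, 10 min at room temperature) after 48 h compound exposure at 37 °C gave viability of IDH1-knockdown HT-1080 cells. Activity was normalised to DMSO and cell-free wells, then fitted as concentration-response curves.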
# TDP1 cell CPT = DT40-hTDP1 cell growth loss with CPT. chicken DT40 Tdp1-/-;hTDP1 cells + 20 nM CPT, ATP luminescence, 48 h. Potency, µM (series often up to 46.2 µM), inactives show at the highest dose activity change, negative = growth inhibition, actives largely listed as inhibitors. 420,000 compounds, 12% hits. AID 686979; further: potency means the concentration at half of the fitted maximal effect; nearly all actives have a fitted effect of over 55% in size
#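 Chicken DT40 Tdp1-/- cells complemented with human TDP1, 400 cells/well, exposed to compounds plus 20 nM camptothecin for at least 48 h at 37 C; viability read as ATP content by CellTiter-Glo luminescence.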
# * = called active by the depositor; ? = inconclusive; nt = not tested or not shown; ! = not active in a repeat; [ ] = remark or other dose. Sampled rows, rich in hits. Any-hit rate of the full collection: about 19%. Unless noted, the call rests on the fitted dose curve; in most records, active means well fitted curve in the direction sought with a large enough effect; inconclusive means small, poorly fitted or top-dose-only effect, or another doubt; inactive means no such curve, though single readings can be large; an effect the other way counts as inactive or inconclusive. Unless noted, on the % scale 0 is the no-effect control and ±100 the full control effect.
SMILES,TDP1 cell noCPT,HT1080-NT tox,IL-1B inflam inh,HT1080 IDH1KD tx,TDP1 cell CPT
O=C(CCS(=O)(=O)c1ccccc1)N(CCCN1CCOCC1)c1nc2ccc(F)cc2s1,3.7µM*,?,-82*,?,2.6µM*
CN(CC(=O)N1CCN(Cc2ccccc2)CC1)S(=O)(=O)c1ccc(F)cc1,-22%,11%,-5,1%,-18%
CN1CCC(OC(=O)c2cc3cc(Br)ccc3oc2=O)CC1,-5%,-29%,35,-6%,22%
COCCNC(=O)C1(C)CCCN(C(=O)c2ccc(N(C)C)cc2)C1 (stereo not drawn),4%,-1%,-17,0%,-10%
COc1ccc(/C=C(\C#N)C(=O)NCc2cccs2)cc1OC,?,-3%,?,-4%,-4%
CCCS(=O)(=O)Nc1cccc(-c2cn3ccc(C)cc3n2)c1,16µM*,nt,nt,nt,23µM*
O=C(c1cccc(Cl)c1)N1CCN(Cc2ccccc2F)CC1,?,7%,-3,11%,-19%
CC[C@@H]1C(c2ccccc2)=NN(c2ccccc2)[C@H]1C(=O)N1CCOC1=O,0%,-25%,5,-22%,0%
Cc1cc(C)c(S(=O)(=O)Nc2nccs2)c(C)c1,10%,2%,1,1%,4%
Cc1nnc(N2C(=O)c3cccc4c([N+](=O)[O-])ccc(c34)C2=O)s1,4.6µM*,?,-95*,?,7.3µM*
Cc1[nH]c2ccc(-c3n[nH]c(=S)n3Cc3ccccc3)cc2c1C,16µM*,?,-57*,-27%,23µM*
COc1ccc(/C=C2\SC(=O)N(CC(=O)Nc3ccc(O)cc3)C2=O)cc1OC,-2%,-9%,-14,?,-17%
CCn1c(SCc2ccccc2Cl)nc2nc3c(cc2c1=O)CCCC3,23µM*,-8%,?,-29%,16µM*
COc1cccc(CNC(=O)c2ccc(NC(=O)N3CC(C)Sc4ccccc43)cc2)c1 (stereo not drawn),15µM*,nt,nt,nt,18µM*
COc1cnc(SC)nc1Nc1ccc(C#N)cc1,?,0%,-29,1%,-25%
CCOCCCN1C(=O)CN(C2CCC(C)CC2)C(=O)C1c1ccc(C)cc1 (stereo not drawn),2.3µM*,-6%,-11,-12%,?
Cc1ccccc1CN(C)CC(=O)Nc1cccc(S(=O)(=O)N(C)c2ccccc2)c1,16µM*,-15%,17,-9%,21µM*
COc1ccc(N=Nc2cc(-c3ccccc3)ccc2O)cc1,-15%,14%,-21,18%,-2%
CCOC(=O)NC1=NCC(C)(C)S1,-1%,8%,16,12%,16%
CC(=O)O[C@]1(C)CC[C@]23CC1C(C)(C)C2CC[C@@H]3C (stereo partly drawn),15%,nt,nt,nt,-7%
COc1ccc(OC)c(N2C(=O)CC(NNC(=O)c3ccc4c(c3)OCO4)C2=O)c1 (stereo not drawn),-2%,7%,4,5%,11%
O=C(NC(=S)Nc1ccc(Oc2ccccc2)cc1)c1ccc(Cl)cc1,23µM*,?,-54*,14%[9.24 µM],?
CCOC(=O)CC(C)(C)/C(C)=N/Nc1ccc([N+](=O)[O-])cc1[N+](=O)[O-],15µM*,-3%,10,-15%,?
COc1ccccc1N/C=C/C(=C(C#N)C#N)N(C)C,?,1%,-9,8%,4%
O=C(Nc1ccc(-n2cccc2)cc1)C1CC1,9.2µM*,0%,0,0%,9.2µM*
SMILES,TDP1 cell noCPT,HT1080-NT tox,IL-1B inflam inh,HT1080 IDH1KD tx,TDP1 cell CPT
COc1cccc(O)c1CN1CCC2(CC1)c1ccccc1[C@@H](NC(=O)c1ccsc1)[C@@H]2OC,?,nt,nt,nt,17%[9.04 µM]
COc1ccc(-c2cc(C(=O)Nc3ccc(C#N)cc3)no2)cc1,-16%,nt,nt,nt,4%
COc1ccccc1/C=C/C(=O)Oc1cccc2cccnc12,16µM*,0%,0,0%,?
C=CCO/N=C(/CCC)C1=C(N)CC(C)(C)CC1=O,1%,0%,38,5%,-2%
CCCN(C(=O)c1cn(CC(C)C)c(=O)c2cc(OC)c(OC)cc12)c1cccc(C)c1,15µM*,nt,nt,nt,13µM*
CC(C)C[C@H](NC(=O)c1[nH]cnc1C(=O)N[C@@H](Cc1ccccc1)C(=O)OC(C)(C)C)C(=O)OC(C)(C)C,?,?,-50*,?,16µM*
COc1cccc(S(=O)(=O)NCc2ccc(C(=O)Nc3cccc(Cl)c3)cc2)c1,26µM*,?,?,-17%[9.24 µM],21µM*
COc1ccc(CCNC(=O)Cc2ccc(NC(=O)N3CCSc4ncccc43)cc2)cc1OC,?,nt,nt,nt,-27%
O=C1N(Cc2ccccc2)c2ccc(Cl)cc2C12OCCO2,-4%,-18%,-8,-17%,-8%
CCOC(=O)C1=C(C)N(c2ccccc2)C(=O)/C1=C\c1ccco1,?,-7%,-59*,0%,?
CCc1ccccc1NC(=O)N1CCc2cc(OC)c(OC)cc2C1CC(=O)OC (stereo not drawn),18µM*,nt,nt,nt,?
CCOc1ccc(NC(=O)c2cc(=O)c3cc(CC)ccc3o2)cc1,10%,nt,nt,nt,-3%
Cc1cc(C)cc(C(=O)Nc2ccc(-c3nc4ncccc4o3)cc2)c1,?,nt,nt,nt,21µM*
C#CCOCCOCCOCCNc1nc(N2CCN(C(=O)CCCCCCCCCCNC(=O)[C@H](CCCCN)n3cc(C)nn3)CC2)nc(N2CCN(C(=O)CCCCCCCCCCNC(=O)[C@@H]([C@H](C)O)n3cc(C)nn3)CC2)n1,?,10µM*,-60*,?,?
Cc1ccccc1OCC(O)CN1CCC(C)CC1 (stereo not drawn),-2%,-3%,-8,-2%,0%
Cc1ccc(NC(=S)N(CCN(C)C)Cc2cc3cc(C)ccc3[nH]c2=O)cc1,?,-10%,-68*,-17%,?
COc1ccccc1N1CCN(c2nc3ccccc3n3cnnc23)CC1,21µM*,nt,nt,nt,?
Cc1sc2ncnc(N3CCC(C(=O)N4CC(C)SC4=Nc4ccc(Cl)cc4)CC3)c2c1C (stereo not drawn),?,1%,8,0%,?
Cn1c(C(=O)Nc2ccccc2)cc2sccc21,-23%,-3%,8,-18%,-25%
O=C(c1c(F)c(F)c(F)c(F)c1F)N(Cc1ccccc1)Cc1ccccc1,?,-17%,-2,-5%,?
Cc1cc(C)c(S(=O)(=O)Nc2ccc(-c3cn4ccccc4n3)cc2)c(C)c1,?,-12%,?,-28%,?
